Results on 40 compounds are retold here after PubChem BioAssay (Tox21).

Results filed as inconclusive are left out. Values without a mark were called inactive. Active and inactive are the calls of the source. Calls come from the whole dose curve; as a rule, active = well fitted cell-killing curve with a large enough effect in the repeat runs; inconclusive = weak or mixed curves, or effect the other way; inactive = no such curve, though single readings can be large or run the other way.
% is set by controls: 0 for no effect and ±100 for the full control effect; potency is the fitted concentration of half-maximal effect.

The nature of this experiment: qHTS assay to identify small molecule antagonists of the glucocorticoid receptor (GR) signaling pathway - cell viability counter screen (AID 720693). Note: nearly all actives have a fitted effect of over 55% in size. Particulars: GR-bla HeLa viability, CellTiter-Glo luminescence, 18 h, with 5 nM dexamethasone present; series mostly up to 58.5 µM; viability change, negative = cytotoxic: at the top concentration. The source says:
National Center for Advancing Translational Sciences [NCATS]
NIH Chemical Genomics Center [NCGC]
U.S. Environmental Protection Agency [EPA]
National Institutes of Environmental Health Sciences [NIEHS]
National Toxicology Program [NTP]
U.S. Food and Drug Administration [FDA]
The Glucocorticoid receptor (GR) is one of the members of the nuclear receptor family of ligand-dependent transcription factors. GR plays a critical role in carbohydrate, protein and lipid metabolisms and programmed cell death. CellSensor GR-bla HeLa cell line (Invitrogen) contains a beta-lactamase reporter gene under the control of the glucocorticoid response element stably integrated into HeLa cells, a cervical cancer cell line that expresses glucocorticoid receptor. The activation of the reporter gene under culture conditions can be detected by fluorescence intensity. This cell line has been used to screen the Tox21 10K compound library and to identify the compounds that inhibit the GR signaling. The cytotoxicity of the Tox21 compound library against the GR-bla HeLa cell line was tested in parallel by measuring the cell viability using CellTiter-Glo assay in the same wells.
Tox21 Assay Protocol Summary:
The GR-bla HeLa cells were dispensed at 1500 cells/5 ul/well in 1536-well black wall/clear bottom plates using a Multidrop Combi (ThermoFisher Scientific, Waltham, MA) dispenser. After the assay plates were incubated at a 37 C/5% CO2 incubator for 4 hours, 23 nL of compounds dissolved in DMSO, positive controls or DMSO only was transferred to the assay plate by a pintool station (Kalypsys, San Diego, CA), followed by addition of 1 uL of dexamethasone (5 nM, final concentration in the well). The plates were incubated at 37 C for 18 hours. After 1 uL of LiveBLAzerTM B/G FRET substrate was added using a Flying Reagent Dispenser (Aurora Discovery, San Diego, CA), the plates were incubated at room temperature (RT) for 2 hours, and fluorescence intensity was measured by an Envision plate reader (PerkinElmer, Shelton, CT). After measurement of bla assay, 3 ul CellTiter-Glo (Promega, Madison, WI) was added to measure the cytotoxicity and the plates were then incubated at RT for 30 min. The luminescence was measured using a ViewLux (Perkin Elmer) plate reader.
For orientation: qHTS replaces the single test concentration by a dilution series.
`CCNC(=O)NC(=O)/C(C#N)=N/OC`: the “viability change, negative = cytotoxic” value is 6.84%.
On the same count and under the same terms, the value for `C=CCN1C[C@H](C)N([C@H](c2ccc(C(=O)N(CC)CC)cc2)c2cccc(OC)c2)C[C@H]1C` was 11.1%; that for `CN[C@@H](C)[C@H](O)c1ccccc1` was -1.12%.
Still for that read-out and setting: next, `O=C(O)c1cc(Cl)ccc1Cl`: 23.2%; `C1CS1`: -9.36% [at 78.9 µM].
The same measure, in the same setting: the value for `Cc1cnc(C2=NC(C)(C(C)C)C(=O)N2)c(C(=O)O)c1` (stereo not given) was -0.0798%.
Take `c1ccc2sc(SNC3CCCCC3)nc2c1`: the Potency entry was “inactive”.
On the same count and under the same terms, the value for `CC(C)CCON=O` was “inactive”.
For the compound `C[C@H](N)[C@H](O)c1ccc(O)c(O)c1`, the “viability change, negative = cytotoxic” value is -0.252%.
`NC(=S)c1c(Cl)cccc1Cl`: the “viability change, negative = cytotoxic” value was -14%.
On the same count and under the same terms, next, `CCSCc1ccccc1OC(=O)NC`: 8.3%; `CC(C)(C#N)C(C)(C)C#N`: 9.32% [at 78.9 µM]; `COc1ccccc1N1CCNCC1`: -8.38%.
For the compound `O=C(O)C(F)(F)C(F)(F)C(F)(F)C(F)(F)C(F)(F)F`, the “viability change, negative = cytotoxic” value was 8.86%.
`CCC1(CCC(C)C)C(=O)NC(=O)NC1=O`: the “viability change, negative = cytotoxic” value was 1.32%.
On to `O=C(O)COc1cc(Cl)c(Cl)cc1Cl`, for which the Potency result is “inactive”.
As for `NC(=O)CF`, the “viability change, negative = cytotoxic” value was 12.5%.
As to `Cc1ccc(N)c(C)c1`, the Potency entry was “inactive”.
Still for that read-out and setting: the value for `CCOC(=O)C1OC1(C)c1ccccc1` (stereo not given) was “inactive”.
With `Cc1nc(N(C)C)nc(OC(=O)N(C)C)c1C`, the “viability change, negative = cytotoxic” value is -4.02%.
The same measure, in the same setting: the value for `CCOP(=S)(S)OCC` was -4.1% [at 78.9 µM]; that for `C=C(C)C(=O)OCCCCOC(=O)C(=C)C` was 4.85%.
`ClCc1ccccc1Cl`: the “viability change, negative = cytotoxic” value was -7.07% [at 78.9 µM].
In the case of `OC[P+](CO)(CO)CO`, the Potency entry was “inactive”.
Consider `Clc1ccc2ccccc2c1`, for which the “viability change, negative = cytotoxic” value is -2.78% [at 78.9 µM].
The same measure, in the same setting: next, `N#CC1(N=NC2(C#N)CCCCC2)CCCCC1`: -0.599%.
`CCCN(CCOc1c(Cl)cc(Cl)cc1Cl)C(=O)n1ccnc1`: the Potency result is “inactive”.
Still for that read-out and setting: the value for `Cc1ccccc1` was “inactive”.
Regarding `O=C(NC(=O)c1cc(F)c(F)cc1Cl)Nc1cc(F)ccc1N1CCC(C(=O)O)CC1`, the “viability change, negative = cytotoxic” value was 19.3%.
Same read-out and setting: the value for `N#CC(C#N)=C(C#N)C#N` was 5.78% [at 78.9 µM].
As for `CCCCCCCCn1sccc1=O`, the Potency result is “inactive”.
Still for that read-out and setting: the value for `Nc1cc(Cl)cc(C(=O)O)c1Cl` was “inactive”.
Regarding `O=C(Cl)OCCOCCOC(=O)Cl`, the “viability change, negative = cytotoxic” value was 0.81%.
The same measure, in the same setting: next, `O=C(CCl)CCl`: 7.4%; `CN1CC[C@]23c4c5ccc(O)c4O[C@H]2[C@@H](O)C=C[C@H]3[C@H]1C5`: 6.52%.
Turning to `CC(C)(C)CC(C)(C)c1ccc(O)cc1`, the Potency is 24.5 µM (active).
With `CCCC1CCCCN1` (stereo not given), the “viability change, negative = cytotoxic” value is 2.76%.
Regarding `OCC1CO1` (stereo not given), the Potency entry is “inactive”.
On to `O=[N+]([O-])O[C@H]1CO[C@H]2[C@@H]1OC[C@H]2O[N+](=O)[O-]`, for which the “viability change, negative = cytotoxic” value was -0.0939%.
Same read-out and setting: the value for `CCCCCCCCP(=O)(O)O` was 1.82%.
